Only some compounds are listed: those with a hit (about 7.8% of all), similar ones and a draw of the others.
sEH activator – increases human soluble epoxide hydrolase activity | P34913 | purified human sEH enzymatic activity, activator screen | activation, % at 2 µM | 0.04% of 91,000 active | AID 717; in the data active = activation above about 37%
PostGolgi ctrl – yeast control strain growth, post-Golgi counter-screen; efflux-deficient yeast background strain, growth absorbance A615, 16 h; inhibition, % at 10 µM; 5% of 98,000 active; AID 738
PostGolgi yeast – growth inhibition of a yeast mutant, post-Golgi transport screen. post-Golgi transport phenotypic cell assay. inhibition, % at 10 µM. 0.9% of 98,000 active. AID 739;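 also: yeast cells grown in 1536-well plates; yeast grown about 18 h at 30C before absorbance read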
Cav3 T inh – human Cav3.2 channel inhibition, primary screen; 4% of 100,000 active; Cav3.2-expressing cells, Fluo-4 calcium fluorescence FDSS; active compounds read low; O95180; B-score at 10 µM;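 active = single-dose well whose peak fluorescence ratio is a statistical outlier from its plate by either plate-standardised score or position-corrected B-score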
sEH inh – inhibitors of human soluble epoxide hydrolase; AID 707; inhibition, % at 2 µM; recombinant human sEH enzymatic activity assay; 0.34% of 91,000 active; in the data active = inhibition above about 80%
The depositor's hits bear a star; · = no result shown. Rule as the data show it, unless noted: active = inhibition above about 30%; inactive = the rest.

SMILES | sEH activator | PostGolgi ctrl | PostGolgi yeast | Cav3 T inh | sEH inh
N#CCSc1nc(N)c(C#N)c(C2CCCCC2)c1C#N | -8.2 | 50.8* | 18.0 | -1.47 | 5.7
COc1ccccc1N(CC(=O)NCC1CCCO1)C(=O)CCC(=O)Nc1nccs1 (stereo not given) | 8.1 | · | · | 0.00782 | -6.8
O=S(=O)(N/N=C\c1ccc2c(c1)OCO2)c1ccc(Cl)cc1 | -0.1 | 19.2 | -8.5 | -0.712 | 2.5
Cc1ccc(C(O)(COC(=O)C(C)C)COC(=O)C(C)C)c(O)c1 | · | · | · | -1.41 | ·
Fc1ccc(CN2CCCCCCC2)cc1F | 0.8 | -4.5 | -3.9 | -0.245 | -0.1
CC1Cc2ccccc2N1C(=O)Cn1cc([N+](=O)[O-])cn1 (stereo not given) | 18.7 | 0.1 | -6.0 | 0.0287 | -15.7
CC(C)N1C(=O)C2C(C(=O)NCc3ccccc3)C3C=CC2(O3)C1C(=O)NC(C)(C)C (stereo not given) | -2.1 | 42.1* | 6.4 | -0.00802 | 2.7
CCC(=O)N(Cc1cc2c(C)cc(C)cc2[nH]c1=O)C1CCCCC1 | 1.2 | 47.1* | 9.4 | -1.1 | 0.1
Cc1nonc1NC(=O)CSc1nnc(-c2ccoc2C)n1-c1cccc(Cl)c1 | 9.0 | · | · | -4.45* | -5.8
CC(C)C(=O)NC(Nc1cccc2cccnc12)C(Cl)(Cl)Cl (stereo not given) | -4.4 | 7.2 | 15.4 | -5.05* | 5.4
Cn1c(SCC(=O)Nc2ccccc2F)nnc1-c1cc2ccccc2o1 | 5.0 | 9.8 | -4.1 | 0.053 | -2.1
CCOc1ccc(NC(=O)CCn2c(=O)[nH]c3ccsc3c2=O)cc1 | -3.3 | 3.1 | 0.5 | 0.173 | 1.0
O=C(OCc1c(Cl)cccc1Cl)c1cccnc1 | -5.3 | 2.1 | 25.0 | -0.834 | 5.1
Nc1nc(SCC(=O)NC2CCCCCC2)[nH]c(=O)c1-c1ccccc1 | -33.2 | 3.2 | 7.3 | 1.05 | 34.5
CCCCCCCCn1c(=O)c(C(=O)OCC)c(O)c2ccccc21 | -2.2 | 7.1 | 0.2 | -7.43* | -0.1
Cc1c(C#N)c2ccccc2n1CCOc1ccccc1F | -3.9 | 67.3* | 3.3 | -0.744 | 3.5
COCC(C)n1c(C)cc(C(=O)COC(=O)c2oc3ccccc3c2C)c1C (stereo not given) | 3.7 | 10.9 | 4.3 | -5.76* | -5.7
CCc1nc(SCC(=O)c2ccc3c(c2)OCCO3)c2ccccc2n1 | -8.1 | 31.8* | -4.2 | -2.73 | 9.7
c1ccc(-n2c(SCc3nc(-c4cccs4)no3)nnc2-c2ccco2)cc1 | · | 34.1* | -5.3 | -2.92 | ·
O=C(NN=C1CCCC1)C(=O)Nc1cccc(C(F)(F)F)c1 | -1.6 | -6.5 | 17.6 | 0.0825 | 2.4
COC(=O)CSc1nnc([C@H](Cc2ccccc2)NC(=O)OC(C)(C)C)o1 | 5.6 | 1.5 | 4.1 | 0.682 | -8.5
COc1ccccc1NC(=O)CN1CCN(c2ccc(Cl)cc2)CC1 | -16.7 | 31.8* | 0.5 | 0.171 | 15.1
COc1cccc(O[C@@H]2O[C@@H]3COC(C)(C)O[C@H]3[C@H](O)[C@H]2NC(C)=O)c1 | 6.5 | · | · | -0.0329 | -3.5
CCOC(=O)c1c(C)[nH]c(C(=O)C(C)Sc2ccc(Cl)cc2)c1C (stereo not given) | -8.3 | 28.8 | 7.7 | -5.81* | 9.9
COc1cccc(Cn2cnc3c(NS(=O)(=O)c4ccc(Cl)cc4)c(C)c(C)cc32)c1 | -29.5 | 4.9 | 7.5 | 1.07 | 31.1
SMILES | sEH activator | PostGolgi ctrl | PostGolgi yeast | Cav3 T inh | sEH inh
O=S(=O)(Nc1cccc(CCc2ccccn2)c1)c1ccc2ccccc2c1 | -7.9 | 31.6* | 6.0 | -4.41* | 8.3
CCN(CC)S(=O)(=O)c1cc([N+](=O)[O-])ccc1NNC(=O)Nc1ccccc1OC | -20.2 | 9.9 | -2.4 | -9.06* | 22.1
O=C(NCCNc1ccc([N+](=O)[O-])cc1C(F)(F)F)c1ccccc1F | -1.5 | -3.0 | -2.6 | -2.28 | 5.5
O=C(CSc1ccc(Cl)cc1)N1CCN(c2c(Cl)cccc2[N+](=O)[O-])CC1 | 8.6 | 29.3 | 41.1* | -2.88 | -4.2
Cc1nnc2c(Oc3ccccc3)nc3ccccc3n12 | -9.3 | 5.1 | -10.5 | 0.873 | 10.8
CC(C)c1nnc(NC(=O)CCC(=O)NCc2ccc3c(c2)OCO3)s1 | 3.0 | 5.4 | 7.5 | -0.677 | -1.5
Cc1ccc(OCC(=O)Nc2cccc(-c3nnc(-c4ccccc4)o3)c2)cc1 | · | 7.9 | 12.7 | · | ·
CCOC(=O)c1sc(=S)n(Cc2ccccc2)c1N | -7.0 | 14.4 | 7.2 | -6.68* | 5.6
CC1CCN(c2ncnc3c2cnn3-c2ccccc2)CC1 | · | 31.9* | 4.8 | · | ·
O=C(O)C1=C[C@H](c2csc3ccccc23)C[C@H](OCCCCO)O1 | · | · | · | -0.248 | ·
Cc1csc(NC(=O)CSc2nnc(-c3ccoc3C)n2Cc2ccco2)n1 | 0.3 | 0.1 | 2.1 | -0.871 | 1.2
Cc1ccccc1Cn1ccc(NC(=O)CCSc2nc(-c3ccco3)cc(C(F)(F)F)n2)n1 | -8.0 | 53.5* | 9.9 | · | 10.4
O=C(CN(Cc1ccco1)C(=O)c1cccc(Cl)c1)Nc1c(Cl)cc(Cl)cc1Cl | 10.9 | 15.1 | -1.6 | -4.49* | -8.7
O=C(c1cccc(F)c1)N1CCN=C1SCc1cccnc1 | 2.5 | 2.7 | -3.7 | 0.0227 | -4.1
Cn1c(-c2ccc3c(c2)OCO3)cnc1N | 16.3 | -1.0 | 17.9 | 0.301 | -18.1
CC(C)CCNC(=O)[C@H](CSCc1ccccc1)N1Cc2ccccc2C1=O | · | · | · | -3.79* | ·
CC(C)CC(=O)NC(NC(=S)Nc1cccc2cccnc12)C(Cl)(Cl)Cl (stereo not given) | -4.5 | 16.5 | 0.2 | -0.035 | 5.3
CCCCCOCC1CC(C/C(C)=N/Nc2nc(-c3ccccc3)cs2)C(=O)O1 (stereo not given) | -1.0 | 13.5 | -1.4 | -0.41 | 3.3
COc1ccc(/C=C(/C(=O)c2ccc(Cl)cc2Cl)n2cncn2)cc1 | 8.9 | 33.3* | 84.7* | -1.9 | -7.6
CC(Oc1ccc(Cl)cc1Cl)C(=O)Nc1cccnc1 (stereo not given) | -2.6 | · | · | 1.95 | 4.0
C=CCn1c(SCc2c(C)noc2C)nc2sc3c(c2c1=O)CCCCC3 | 4.7 | 10.3 | -2.7 | -4.31* | -0.3
CC(C)CCN1C(=O)c2ccc(C(=O)NCc3ccco3)cc2C1=O | -5.1 | 10.9 | -1.1 | · | 7.1
CCOc1cc(S(=O)(=O)NC2CCCC2)ccc1Cl | -3.7 | 6.7 | -1.9 | -3.21 | 3.8
CCOC(=O)c1cnc2nc(C(F)(F)F)[nH]n2c1=O | 7.3 | 25.5 | 0.8 | -0.00159 | -9.8
CCOC(=O)c1cc(CC)sc1N | 6.2 | 30.0* | -0.2 | -0.272 | -7.4
CS(=O)(=O)N(CC(=O)N1CCN(c2ccc(F)cc2)CC1)c1ccc(F)c(Cl)c1 | -14.6 | 0.4 | 3.2 | -2.61 | 13.1
NC(=O)CN1CCN(C(=O)Nc2ccccc2)CC1 | · | 4.2 | 7.3 | -0.375 | ·
CCOC(=O)c1cnn(-c2nc(SC)nc3sc4c(c23)CCCC4)c1N | 3.6 | 76.3* | 8.0 | -1.29 | -4.2
O=C(NCc1ccccc1)C(c1ccccc1)N(Cc1ccc2c(c1)OCO2)C(=O)Cc1cccs1 (stereo not given) | 9.1 | · | · | -1.86* | -3.3
